From PubChem BioAssay (NCATS)
“And” between values parts separate entries of the source, which are not always exact repeats. Equal values may be shown once. Inconclusive results are not listed. The source made the active and inactive calls. The call rests on the fitted dose curve; in most records, active means well fitted curve in the direction sought with a large enough effect; inconclusive means small, poorly fitted or top-dose-only effect, or another doubt; inactive means no such curve, though single readings can be large; an effect the other way counts as inactive or inconclusive.

Assays:
[1] = Identifying Small Molecule Inhibitors of Pancreatic Cancer Stem Cells (SN12C, Spheroid) (AID 1259360); conditions: Potency: SN12C spheroid viability; further: potency means the concentration at half of the fitted maximal effect
How it was run: (§1)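 Adherent (2D) versus sphere (3D) formats; spheres generated 14 d in SCM beforehand. Compound transferred by pin tool after 4 h, 48 h incubation, CellTiter-Glo endpoint.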

[2] = Identifying Small Molecule Inhibitors of Pancreatic Cancer Stem Cells (A278, Adherent) (AID 1259361);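 further: viability read after 48 h compound exposure; nearly all actives have a fitted effect of over 35% in size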
How it was run: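 Spheroids grown 14 days in stem cell media on hydrogel-coated nonadherent plates; 2D lines seeded directly. Compounds added after 4 h attachment, 48 h at 37C, 5% CO2; CellTiter-Glo luminescence normalized to DMSO (no inhibition) and no-cell wells (full inhibition).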

[3] = Identifying Small Molecule Inhibitors of Pancreatic Cancer Stem Cells (Panc1, Adherent) (AID 1259362); conditions: Potency: viability;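 further: compound exposure lasted 48 h before the viability read; plate controls were DMSO-treated cells for no effect and cell-free media wells for full effect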
How it was run: as §1

[4] = P-glycoprotein substrates identified in KB-3-1 adenocarcinoma cell line, qHTS therapeutic library screen (AID 1346986); further: nearly all actives have a fitted effect of over 60% in size;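 further: potency means the concentration at half of the fitted maximal effect; potency is for cytotoxicity meaning loss of cell viability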
How it was run: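 Viability by CellTiter-Glo after 72 h compound exposure at 37 degree C, 5% CO2. Cytotoxic call: curve class -1.1 to -2.4, maximum response >50%, AC50 < 10 uM, compared across KB-3-1 and P-gp-overexpressing KB-8-5-11.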

[5] = P-glycoprotein substrates identified in KB-8-5-11 adenocarcinoma cell line, qHTS therapeutic library screen (AID 1346987); further: nearly all actives have a fitted effect of over 65% in size; further: potency means the concentration at half of the fitted maximal effect; on activity change, negative = cytotoxicity: series mostly up to about 44 µM; on the % scale 0 is the no-effect control and ±100 the full control effect
How it was run: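 In this qHTS, P-gp-rich KB-8-5-11 cells received library compounds across a concentration range. Viability was quantified by luminescence after 72 h at 37 degree C.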

[6] = NS1 protein of Zika virus - qHTS assay to identify small molecule inhibitors in human HEK 293 cells (AID 1347053);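 further: series mostly up to about 46 µM; plate controls were infected untreated cells for no effect and uninfected cells for full effect; nearly all actives have a fitted effect of over 55% in size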
How it was run: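 Readout was TR-FRET using paired anti-NS1 antibodies after 24 h infection of HEK 293 cells with ZIKV MR766 (MOI = 0.5). Compound preceded virus by 1 h; reduced signal reflects lower NS1 expression.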

NC(=O)c1ccc(-c2nc(-c3ccc4c(c3)OCO4)c(-c3ccccn3)[nH]2)cc1
inactive: Potency [1] | IC50 (viability decrease) [2] | Potency [3] | Potency [4] | Potency [5] | Potency [6]

O=C(C=Cc1ccc(/C=C/C(=O)Nc2ccc(C3=NCCN3)cc2)cc1)Nc1ccc(C2=NCCN2)cc1
inactive: Potency [1] | IC50 (viability decrease) [2] | Potency [4] | Potency [5] | Potency [6]

COc1cccc2cc(-c3nc(C4CCC(C(=O)O)CC4)n4ncnc(N)c34)[nH]c12 (centres undefined)
inactive: Potency [3] | Potency [6]
active: Potency [1] 0.372 µM | Potency [4] 1.3 µM | Potency [5] 296 nM and 1.46 µM and 1.3 µM

C#Cc1cccc(Nc2ncnc3cc(OCCOC)c(OCCOC)cc23)c1
inactive: Potency [3] | Potency [6]
active: Potency [1] 16.6 µM | IC50 (viability decrease) [2] 7.43 µM

Cc1ccccc1C(C(=O)NC1CCCC1)N(C(=O)Cn1cnc2ccccc21)c1cccc(F)c1 (centres undefined)
inactive: Potency [1]

Cc1csc(NC(=O)c2sc3nc4c(c(C(F)(F)F)c3c2N)CCC4)n1
inactive: Potency [1] | IC50 (viability decrease) [2] | Potency [3] | Potency [5] | Potency [6]

O=C(O)c1ccc(-c2c[nH]c3ccc(-c4ccccc4)cc23)cc1C1CCCC1
inactive: Potency [1] | Potency [3]

CCOc1cc(C(=O)Nc2ccc(Cl)c(-c3nc4ccccc4[nH]3)c2)cc(OCC)c1OCC
inactive: Potency [1] | IC50 (viability decrease) [2] | Potency [3] | Potency [6]

CCCc1nc2c(C)cc(-c3nc4ccccc4n3C)cc2n1Cc1ccc(-c2ccccc2C(=O)O)cc1
inactive: Potency [1] | IC50 (viability decrease) [2] | Potency [3] | Potency [5] | Potency [6]

C[C@]12CC[C@H](O)CC1=CC[C@@H]1[C@H]2CC[C@]2(C)C(c3cccnc3)=CC[C@H]12
inactive: Potency [1] | IC50 (viability decrease) [2] | Potency [5] | Potency [6]

CC[C@H](Nc1ncnc2nc[nH]c12)c1nc2cccc(F)c2c(=O)n1-c1ccccc1
active: IC50 (viability decrease) [2] 20.9 µM
inactive: Potency [3] | outcome [4] inactive [at 9.29 µM] | activity change, negative = cytotoxicity [5] 3.11% [at 9.29 µM] | Potency [6]

CN(C(=O)c1ccc(F)cc1C(F)(F)F)C1CCN(c2nnc(-c3ccnn3C)c3ccccc23)CC1
inactive: Potency [1] | Potency [5] | Potency [6]

O=C(c1cc(Cc2n[nH]c(=O)c3ccccc23)ccc1F)N1CCN(C(=O)C2CC2)CC1
inactive: Potency [5] | Potency [6]
active: Potency [1] 18.7 µM

CC(C)(C)OC(=O)CN(Cc1ccc(Cl)cc1)Cc1ccc([N+](=O)[O-])s1
inactive: Potency [1] | Potency [6]
